Screening results (PubChem BioAssay)
PLK1 PBD inh = PLK1 (human) polo-box domain binding inhibition | Potency, µM, most hits filed as inhibitors | AID 720504 | P53350 | Plk1 PBD binding of FITC phosphopeptide, fluorescence polarization | 2.8% of 360,000 active; further: series mostly up to about 57 µM; nearly all actives have a fitted effect of over 65% in size
Target sequence (P53350 whole entry, looked up, the tested form may be a part): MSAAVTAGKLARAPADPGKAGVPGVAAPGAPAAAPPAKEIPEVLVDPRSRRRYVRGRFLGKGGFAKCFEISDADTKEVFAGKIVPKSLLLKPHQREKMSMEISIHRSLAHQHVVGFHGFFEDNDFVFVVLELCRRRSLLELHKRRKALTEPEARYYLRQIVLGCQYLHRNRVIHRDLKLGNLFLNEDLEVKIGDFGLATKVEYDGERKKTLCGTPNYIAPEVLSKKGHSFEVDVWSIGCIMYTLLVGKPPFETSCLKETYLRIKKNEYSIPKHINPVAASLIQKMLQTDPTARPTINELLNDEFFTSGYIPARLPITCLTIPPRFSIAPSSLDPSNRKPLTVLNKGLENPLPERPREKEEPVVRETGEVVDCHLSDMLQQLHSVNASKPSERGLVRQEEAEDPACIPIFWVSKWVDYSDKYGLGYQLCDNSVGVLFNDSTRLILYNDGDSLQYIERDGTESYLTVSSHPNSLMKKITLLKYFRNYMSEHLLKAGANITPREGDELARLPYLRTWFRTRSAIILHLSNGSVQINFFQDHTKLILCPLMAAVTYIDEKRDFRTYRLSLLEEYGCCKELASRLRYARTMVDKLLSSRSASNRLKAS
G9a inh = G9a (human) methyltransferase inhibition; Q96KQ7; G9a H3K9 monomethylation, AlphaScreen, 2 h; Potency, µM (titrated, usually from 102 µM), usual class: inhibitors; 8.8% of 350,000 active; AID 504332; further: nearly all actives have a fitted effect of over 75% in size
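Compounds were preincubated with 20 nM G9a for 15 min, after which biotinylated H3K9 peptide (500 nM) and SAM (20 uM) started a 2 h room-temperature reaction. Monomethylated product was quantified by antibody-based AlphaScreen chemiluminescence.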
PI5P4Ka inh = PI5P4K alpha (human) kinase inhibition; 1.2% of 330,000 active; max response, %; AID 652105; P48426; PI5P4Kalpha enzyme, ADP-Glo luminescence, 60 min; active compounds read low; active means max response of -50% or lower; inconclusive means between -30% and -50%; inactive means -30% or higher; further: value at the top dose of about 77 µM
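Compounds were pin-transferred onto PI5P4Kalpha and substrate in HEPES pH 7.4 buffer with EGTA, CHAPS and 5% DMSO. ATP (5 microM final) started the reaction, which ran 60 minutes at room temperature before ADP-Glo detection.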
JMJD2A Tudor = JMJD2A Tudor domain (human) inhibition. O75164. AlphaScreen JMJD2A-Tudor / H3K4me3 peptide binding. Potency, µM (doses to about 114 µM), actives largely listed as inhibitors. 4.4% of 390,000 active. AID 504339; further: nearly all actives have a fitted effect of over 50% in size
HP1b binding inh = blocks HP1-beta chromodomain binding to methylated histone tails. P83916. AlphaScreen HP1-beta / biotin-H3K9me3 peptide binding. Potency, µM (top dose mostly 114 µM), hits mostly inhibitors. 0.56% of 390,000 active. AID 540317; further: nearly all actives have a fitted effect of over 70% in size
Target sequence (P83916 whole entry, looked up): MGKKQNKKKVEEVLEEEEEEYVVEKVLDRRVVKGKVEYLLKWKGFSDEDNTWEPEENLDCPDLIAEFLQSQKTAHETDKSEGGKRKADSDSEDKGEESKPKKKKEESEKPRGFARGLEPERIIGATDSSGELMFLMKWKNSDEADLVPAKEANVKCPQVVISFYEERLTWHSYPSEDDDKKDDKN
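AlphaScreen: HP1-beta (50 nM) preformed 30 min with biotin-H3(1-18)K9me3 peptide (50 nM) in PBS pH 7.4, 0.01% Tween-20. Compound added for 30 min at RT, then streptavidin donor/nickel chelate acceptor beads (10 ug/mL) for 30 min.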
BAZ2B block = BAZ2B (human) inhibition; Q9UIF8; AlphaScreen BAZ2B-H3K14Ac peptide displacement; Potency, µM (highest dose often 114 µM), usual class: inhibitors; 4.4% of 360,000 active; further: nearly all actives have a fitted effect of over 60% in size
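Multi-concentration screen (max 110 uM) measuring displacement of acetylated histone H3 peptide from BAZ2B by AlphaScreen, using 50 nM protein, 50 nM peptide and 10 ug/mL streptavidin donor plus Ni-chelate acceptor beads.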
Large screens that a line does not name were inactive. Shown are actives, neighbours in structure and some others; about 12% of the full set was active somewhere. Unless noted, the call rests on the fitted dose curve; in most records, active means well fitted curve in the direction sought with a large enough effect; inconclusive means small, poorly fitted or top-dose-only effect, or another doubt; inactive means no such curve, though single readings can be large; an effect the other way counts as inactive or inconclusive.

COc1ccc(S(=O)(=O)CCC(=O)N2CCN(c3ccc(C(C)=O)cc3)CC2)cc1	G9a inh 32µM
O=C(N/N=C\c1c(O)ccc2ccccc12)c1cncc(Br)c1	JMJD2A Tudor 56.2µM, BAZ2B block 35.5µM
CN(C)S(=O)(=O)n1cc(/C=C(\NC(=O)c2ccccc2)C(=O)N2CCCC2)c2ccccc21	none
Cc1cc(C)cc(OCC(=O)N/N=C/c2ccco2)c1	none
O=C(O)c1cc(NN=Nc2cccc(S(=O)(=O)O)c2)cc([N+](=O)[O-])c1	PI5P4Ka inh -55
Cc1cc(N2C(=O)C(O)=C(C(=O)c3ccco3)C2c2ccc(Cl)cc2)no1 (stereo not drawn)	G9a inh inconclusive
CCN(C(=O)COC(=O)c1ccc(=O)n(Cc2ccccc2)n1)C1CCS(=O)(=O)C1 (stereo not drawn)	none
CCOC(=O)Nc1ccc2c(c1)N(C(=O)CN(CC)CC)c1ccccc1CC2	none (no result: G9a inh)
O=C(CSc1nnc(NC2CCCCC2)s1)Nc1ccc2c(c1)C(=O)c1ccccc1C2=O	PI5P4Ka inh inconclusive, BAZ2B block inconclusive (no result: G9a inh)
COCCCN1C(=O)c2[nH]nc(-c3cc(C)cc(C)c3O)c2C1c1ccc(O)c(OC)c1 (stereo not drawn)	G9a inh 45µM (no result: PI5P4Ka inh)
CN(C)c1ccc(CN(CC2CCCO2)C(=O)c2ccc(Br)cc2)cc1 (stereo not drawn)	G9a inh 14µM, JMJD2A Tudor 50µM, HP1b binding inh inconclusive, BAZ2B block 40µM (no result: PLK1 PBD inh, PI5P4Ka inh)
Cc1ccc2nc(-c3ccc(NC(=O)CNC4CC4)cc3)sc2c1	G9a inh 7.1µM, JMJD2A Tudor inconclusive, BAZ2B block 45µM
O=C(COc1ccc2ccccc2c1)N1CCN(C(=O)c2ccco2)CC1	none
O=C1C2C3C=CC(C2C(=O)N1c1nccs1)C1C(=O)N(c2nccs2)C(=O)C31 (stereo not drawn)	none (no result: BAZ2B block)
CC1=CC2C(C3C=CC2(C)C(=O)C3(C)O)C(C)(O)C1=O (stereo not drawn)	none (no result: G9a inh, BAZ2B block)
Oc1ccccc1Nc1nc(NCc2ccccc2)c2ccccc2n1	JMJD2A Tudor inconclusive, BAZ2B block 25µM (no result: G9a inh)
COc1ccc(C(C)(C)C)cc1NC(=S)NCCN1CCOCC1	PLK1 PBD inh 23.8µM, G9a inh 44.7µM
COc1ccc(CC(=O)N/N=C/c2ccc(-c3ccc(F)cc3)o2)cc1OC	none
CC(C)OC(=O)c1c(NC(=O)C2CC=CCC2C(=O)O)sc2c1CCCCC2 (stereo not drawn)	PLK1 PBD inh inconclusive, G9a inh 44.7µM, BAZ2B block inconclusive
O=C(Nc1cccc(F)c1)c1ccc(-c2cccnc2)c2ccoc12	none (no result: G9a inh, JMJD2A Tudor, HP1b binding inh, BAZ2B block)
CCN1CCN(CCCNC(=O)c2ccc(/C=C3/Sc4ccccc4N(Cc4ccccc4F)C3=O)cc2)CC1	G9a inh inconclusive, JMJD2A Tudor 40µM, BAZ2B block inconclusive
C[C@@H]1CN([C@H](C)CO)S(=O)(=O)c2ccc(Br)cc2O[C@H]1CN(C)C(=O)C1CCCCC1	none (no result: G9a inh, JMJD2A Tudor, HP1b binding inh, BAZ2B block)
Cc1[nH][nH]c(=O)c1C(c1ccc([N+](=O)[O-])cc1)c1c(C)[nH][nH]c1=O	PLK1 PBD inh 27µM (no result: G9a inh)
CCN1CCCC1CNC(=O)c1cc(OC)c(OC)c(OC)c1 (stereo not drawn)	none
O=C1NC(c2ccccc2)Nc2c1sc(=S)n2-c1ccccc1 (stereo not drawn)	PLK1 PBD inh 21.2µM, G9a inh 22.4µM
Cc1ccc(F)c(C(=O)N2CCCC(C)(C(=O)NS(=O)(=O)C3CC3)C2)c1F (stereo not drawn)	none (no result: G9a inh, JMJD2A Tudor, HP1b binding inh, BAZ2B block)
C[C@@H]1CCCCO[C@H](CN(C)C(=O)Nc2ccc3c(c2)OCO3)[C@H](C)CN([C@@H](C)CO)C(=O)c2cc(NS(=O)(=O)c3ccc(Cl)cc3)ccc2O1	none (no result: G9a inh, JMJD2A Tudor, HP1b binding inh, BAZ2B block)
O=C(NC1CCSc2ccccc21)c1cc([N+](=O)[O-])ccc1N1CCOCC1 (stereo not drawn)	G9a inh 56µM
S=c1[nH]nc2n1CCCN2	PLK1 PBD inh 30µM, JMJD2A Tudor inconclusive
COc1ccc(OCCn2nnc3sc4c(c3c2=O)CCC(C(C)(C)C)C4)cc1 (stereo not drawn)	none (no result: PLK1 PBD inh, PI5P4Ka inh)
COc1ccc(N2CCN(C(=O)c3ccc(Br)cc3)CC2)c([N+](=O)[O-])c1	G9a inh 44.7µM, JMJD2A Tudor 79.4µM, HP1b binding inh inconclusive, BAZ2B block 25.1µM
COc1cc2c(cc1NC(=O)c1ccccc1-c1ccccc1C(=O)O)-c1ccccc1C2	PLK1 PBD inh 42µM (no result: G9a inh, JMJD2A Tudor, HP1b binding inh, BAZ2B block)
Cc1cc(C)c(S(=O)(=O)NCC(c2cccs2)S(=O)(=O)c2ccccc2)c(C)c1 (stereo not drawn)	none (no result: PLK1 PBD inh, PI5P4Ka inh)
CC(C)(C)OC(=O)N1CCCC1C(=O)O (stereo not drawn)	none (no result: PI5P4Ka inh)
CCc1nc(Nc2ccccc2O)c2oc3ccccc3c2n1	G9a inh inconclusive, JMJD2A Tudor inconclusive, BAZ2B block 79µM
O=c1[nH]c(=S)[nH]c2sccc12	PLK1 PBD inh 15µM, G9a inh 10µM, PI5P4Ka inh inconclusive, JMJD2A Tudor 3.55µM, HP1b binding inh inconclusive
Cn1c(=NC(=O)c2ccccc2[N+](=O)[O-])sc2cc(S(C)(=O)=O)ccc21	none
CC1CCC/C(=N\NC(=S)Nc2ccccc2)C1 (stereo not drawn)	G9a inh 7.94µM, JMJD2A Tudor 79.4µM, BAZ2B block inconclusive
CCOc1cc(CNC(=O)c2ccccc2NC(=O)c2nsc3ccccc23)ccc1OC	BAZ2B block inconclusive (no result: PLK1 PBD inh, PI5P4Ka inh)
Cc1nn(CC(=O)N2CCC(C)CC2)c(=O)c2cc3sccc3n12	none (no result: PLK1 PBD inh, PI5P4Ka inh)
O=C(Nc1sc2c(c1C(=O)NCc1ccccc1)CCCC2)c1cc(=O)c2ccccc2o1	G9a inh 11.2µM, HP1b binding inh inconclusive (no result: PLK1 PBD inh, PI5P4Ka inh)
O=C1c2ccccc2C(=O)c2c1cccc2N1CCCC1	G9a inh 4µM, JMJD2A Tudor 5µM, HP1b binding inh inconclusive, BAZ2B block 5µM
CCCCN(C(=O)Cn1ncc(Cl)c(Cl)c1=O)c1c(N)n(CC(C)C)c(=O)[nH]c1=O	PLK1 PBD inh inconclusive, PI5P4Ka inh -52
CCCCn1c(N)c(N(CCOC)C(=O)C2CCN(S(=O)(=O)c3ccc(C)c(C)c3)CC2)c(=O)[nH]c1=O	G9a inh 50µM
CCOc1cc(C(=O)Nc2ccc(-c3nc4ncccc4o3)cc2C)cc(OCC)c1OCC	none (no result: PLK1 PBD inh, PI5P4Ka inh)
COc1ccc2[nH]c(C(=O)O)c(NS(=O)(=O)c3ccc(F)cc3)c2c1	G9a inh inconclusive
O=C1c2cccc3cccc(c23)C(=O)N1Cc1cccnc1	none
COc1cccc(CNC(=O)Cn2nc(C)n3c(cc4cc(C)ccc43)c2=O)c1OC	none (no result: PLK1 PBD inh, PI5P4Ka inh)
CCOC(=O)C1CCCN(S(=O)(=O)c2cc3c4c(c2)CCN4C(=O)CC3)C1 (stereo not drawn)	G9a inh inconclusive
COC(=O)c1cc(C(=O)c2cc(F)ccc2O)cn2c(=O)c3c(C)c(C)sc3nc12	PLK1 PBD inh inconclusive, G9a inh inconclusive, JMJD2A Tudor 39.8µM
